Compound activity from PubChem BioAssay.
Gli-Sufu block: Gli-Sufu pathway antagonists, primary screen, luciferase luminescence, Sufu-KO-LIGHT cells, uHTS; inhibition, % at 5 µM; AID 588413, 2011; actives 0.74% (n = 340,000); Sufu-KO-LIGHT fibroblasts, Gli luciferase reporter luminescence;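 active = inhibition above about 55%, limit read from the data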;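 also: 0% = DMSO-treated cells and 100% = wells with medium but no cells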
697 NFkB inh: inhibitors of PMA/ionomycin-induced NF-kB reporter, 697 cells, primary screen, B-cell NF-kB inhibitor project, cell-based, luminescence, uHTS. 697 B-cell NF-kB luciferase reporter, 16 h. inhibition, % at 4 µM. actives 0.33% (n = 330,000). AID 435022, 2010; in the data active = inhibition above about 35%
Mdm2-MdmX inh: inhibitors of human Mdm2-MdmX association, primary screen, cell-based, luminescence, split luciferase, SaOS-2, uHTS; actives 3% (n = 330,000); AID 485346, 2010; SaOS-2 split-luciferase Mdm2/MdmX complementation; Protein Mdm4 (Homo sapiens) + E3 ubiquitin-protein ligase Mdm2 (Homo sapiens), …; inhibition, % at 8 µM;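 active = inhibition of at least 50% at 8 µM in the primary screen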
Jurkat NFkB inh: inhibitors of induced NF-kB luciferase reporter, primary screen, TCR NF-kB activation inhibitor project, cell-based, luminescence, uHTS. Jurkat, PMA/ionomycin-induced NF-kB luciferase reporter. inhibition, % at 4 µM. actives 0.53% (n = 330,000). AID 435003, 2010; in the data active = inhibition above about 50%
Beta apoptosis: inhibitors of cytokine-induced beta cell apoptosis, primary screen, luminescence | INS-1E cytokine-induced death, ATP luminescence, 48 h; percent of positive-control rescue, neutral wells zero | protection from apoptosis, % (no concentration beside the values) | actives 0.8% (n = 300,000) | AID 435005, 2010;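 active = Every replicate reaches about 75%, or at least half do and their mean reaches it too, limit read from the data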;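 also: 0% = cytokine-treated negative control wells and 100% = positive control rescue; higher means more ATP so stronger rescue from cytokine killing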
Mdm2-MdmX conf: Mdm2-MdmX complex disruptors, retested hits, confirmation, luminescence, single concentration; shares compounds with Mdm2-MdmX inh; Mdm2-MdmX binding, luminescent assay; inhibition, % at 8 µM; actives 55% (n = 10,000); in the data active = inhibition above about 40%
FLuc counter: full-length luciferase signal inhibition, confirmation, counter-screen for Mdm2/MdmX interaction inhibitor project, cell-based, single concentration, SaOS-2; inhibition, % at 8 µM; SaOS-2 full-length luciferase counterscreen, luminescence; shares compounds with Mdm2-MdmX inh; actives 77% (n = 6,200);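 active = mean inhibition at 8 µM reaching about 37%, which flags the compound as non-specific, limit read from the data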;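 also: p53-null SaOS-2 cells with luciferase driven by a doxycycline-inducible promoter; compound on cells about two nights before reading with doxycycline added after day one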
* hit, by the source's call; nt = no result given. Rows were chosen to be rich in hits. Some 4% of all compounds tested hit in one or more screens of this group.

SMILES	Gli-Sufu block	697 NFkB inh	Mdm2-MdmX inh	Jurkat NFkB inh	Beta apoptosis	Mdm2-MdmX conf	FLuc counter
COc1ccc(NS(=O)(=O)c2cc([N+](=O)[O-])ccc2N/N=C\c2c(C)[nH]c3ccccc23)cc1	2.8	-25.4	76.7*	2.7	16.2	6.2	nt
N#Cc1ccc(CSc2nnc(-c3c[nH]c4ccccc34)n2-c2ccccc2)cc1	17.2	-11.3	2.6	-10.1	-4.7	nt	nt
c1cc(Nc2cccc3nccnc23)c2nccnc2c1	15.0	-0.4	61.4*	-10.9	6.6	52.2*	89.8*
COc1cc(OC)c2c(-c3cccc(-c4sccc4C(C)=O)c3)cc(=O)oc2c1	67.1*	-8.5	71.9*	nt	nt	54.5*	55.1*
CCCn1c(CC)nc([N+](=O)[O-])c1Sc1ccc(C)cc1	-0.2	9.4	63.7*	3.2	-15.8	12.4	nt
Cc1ccccc1OCC(O)Cn1c(=N)n(Cc2ccccc2)c2ccccc21 (centres undefined)	35.0	-35.9	97.4*	24.2	63.7	95.7*	28.9
Cc1nc2ccccc2n1/N=C/c1ccc([N+](=O)[O-])o1	1.6	16.0	44.3	34.0	-5.6	nt	nt
C#CCSc1nnc(-c2ccc([N+](=O)[O-])cc2)o1	-34.1	-28.5	-36.9	-25.3	1.1	nt	nt
O=C(c1ccc(S(=O)(=O)c2ccc(F)cc2)c([N+](=O)[O-])c1)N1CCCCCC1	48.5	-5.7	56.3*	20.1	41.4	31.1	30.1
OC(CCCN1CCCCC1)(c1ccccc1)c1ccc(C(F)(F)F)cc1 (centres undefined)	12.8	nt	nt	nt	nt	nt	nt
O=C(CCN1C(=O)/C(=C/c2ccccc2)SC1=S)NCCc1ccc(O)cc1	-11.1	-23.5	98.3*	12.9	-12.9	87.7*	59.8*
COc1ccc(-c2cc(-c3ccccc3)nc(SCC(=O)Nc3ncc(C)s3)c2C#N)cc1	5.8	16.0	42.4	9.8	14.8	nt	nt
CCS(=O)(=O)c1ncc(Cl)c(C(=O)Nc2ccc(S(=O)(=O)N3CCCC(C)C3)cc2)n1 (centres undefined)	20.2	-155.6	99.3*	18.9	105.5*	99.2*	51.2*
Cc1onc(-c2c(Cl)cccc2Cl)c1C(=O)Nc1ccc2c(c1)OCCO2	-0.3	-6.9	15.5	4.0	-4.4	nt	nt
Cc1ccc2nc(SCC(=O)Nc3ccc4c(c3)OCO4)nc(=O)n2c1	-1.2	6.4	17.2	16.3	nt	nt	nt
Cc1cccc(OCCNC(=O)c2ccc(Oc3ccc(C(F)(F)F)cc3[N+](=O)[O-])cc2)c1	-2.4	4.1	50.3*	-10.2	nt	25.9	nt
CN(C)CCN(Cc1ccccc1)C(=O)[C@H](Cc1ccccc1)N1C(=O)c2ccccc2C1=O	3.4	6.7	-17.0	-0.1	-1.6	nt	nt
CN(C)C(=O)c1ccc2c(c1[N+](=O)[O-])C(=O)c1ccccc1C2=O	-44.0	-14.4	14.1	-46.2	28.7	nt	nt
CCCc1ccc(C(=O)O/N=C(\N)c2ccccn2)cc1	49.5	-94.2	62.7*	6.8	0.7	70.0*	61.4*
CCCN1CCN(CCCNC(=O)c2ccc3c(Cl)c4c(nc3c2)CCCC4)CC1	31.0	-18.0	70.0*	-14.0	12.0	39.1	54.6*
C/C(=N\NC(=O)c1cccc(F)c1)c1ccc(Br)s1	-27.4	-45.4	71.8*	29.1	9.2	49.4*	44.2*
CCc1ccc(OCCNC(=O)c2ccccc2SCc2ccccc2)cc1	6.0	-143.3	79.6*	-34.6	0.5	79.5*	57.4*
